PubChem BioAssay (NCI)
Compounds without any hit were thinned out: in the full panel of roughly 83,000, 20% have a hit.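 How to read the values: 0–100, growth inhibition (40 = 60% inhibited); 0, no net growth; -100 to 0, cell death (-40 = 40% of starting cells died; -100 = all dead).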 Unmarked numbers belong to inactive results. The source made the active and inactive calls. Rule for the calls: active = growth percent below 10; inactive = the rest.

What follows are compounds tested on HL-60(TB) leukemia (assay: NCI-60 one-dose screen, 48 h (100 = growth as untreated, 0 = no growth, -100 = all killed)). Conditions: 10 µM unless noted.

Structure (SMILES) | growth
O=C1C=CC(=O)N1c1ccc2c(c1)Cc1cc(F)ccc1-2 | 63%
CN1CCN(CC(=O)Nc2nc3c(s2)Nc2cc(Cl)c(Cl)cc2NC3=O)CC1 | 81.9%
COc1ccc2nc3c(cc2c1)C(=O)CC(c1ccccc1)C3 (centres undefined) | -1.74% (active)
CCCCCCCC/C=C\CCCCCCCCOc1cccc(CC(=O)NCC[N+](C)(C)C)c1 | 61.1%
